Screens deposited in PubChem BioAssay by Broad Institute.
N-glyco inh – N-linked glycosylation inhibition | AID 588692 | actives 0.23% (n = 360,000) | reporter increase, % at 12.5 µM | D54 ERlucT glycosylation luciferase reporter, 24 h; percent of 100 nM tunicamycin response;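 active = mean luciferase reporter signal, scaled so untreated is 0 and the glycosylation-blocking control 100, at or above a set limit in every replicate; inconclusive = mean reaches the limit but not every replicate does; inactive = mean below the limit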;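 note: luciferase carries N-glycosylation sites so blocking glycosylation raises the light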
esBAF inh – inhibitors of esBAF chromatin remodeling in mouse ES cells. AID 602393. reporter increase, % at 12.5 µM. Bmi1-luciferase knock-in reporter, 24 h; 100% = twice the neutral-well signal. actives 2% (n = 350,000); in the data active = activation above about 40%; inconclusive = no clear call, values can overlap the other calls;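 note: a rise in the Bmi1 reporter signal indicates esBAF inhibition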
PfHsp90 yeast 2 – growth inhibition of yeast expressing Plasmodium Hsp90. S. cerevisiae expressing PfHsp90, BacTiter-Glo ATP, 48 h; yeast lacking PDR1 and PDR3 efflux regulators. inhibition, % at 9.4 µM. actives 0.32% (n = 310,000). AID 504621;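 active = every replicate shows inhibition above about 80%, whatever the replicate mean, limit read from the data; inconclusive = mean inhibition reaches the set limit but some replicate falls short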
Vif inh – HIV Vif inhibition | HEK293T cells, Vif self-association by quenched fluorescence, imaging, 24 h | inhibition, % at 7.49 µM | actives 0.35% (n = 340,000) | AID 602346; in the data active = inhibition above about 50%, passing the limit was not always enough; inconclusive = no clear call, values can overlap the other calls; inactive = below about 31%
Wnt bcat act – activates Wnt/beta-catenin signaling in a reporter cell assay; activator, plate reader; activation, % at 9.35 µM; actives 1.2% (n = 300,000); in the data active = activation above about 30%, passing the limit was not always enough; inconclusive = no clear call, values can overlap the other calls
MITF act – MITF TRPM1 promoter activation in melanoma cells. SK-MEL-5 TRPM1-promoter luciferase, 24 h; % of positive control, neutral wells = 0. activation, % at 12.5 µM. actives 0.75% (n = 300,000);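 active = mean activation of at least 80% with every replicate also reaching 80%; inconclusive = mean reaches 80% but some replicate falls short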
Ring1 derepress – confirmation of esBAF inhibitors: Ring1 de-repression in mouse ESCs. shares compounds with esBAF inh. mouse ESC E14, Ring1 mRNA RT-qPCR fold change. fold change at 33 µM. 550 tested, under 10 active;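 active = Ring1 gene expression raised more than 2-fold over untreated cells in both replicates at either tested dose; inconclusive = only one replicate above 2-fold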;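 note: Ring1 transcript normalised to actin housekeeping signal by TaqMan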
esBAF Fgf4 qPCR – represses Fgf4 in mouse ESCs, confirming esBAF inhibition; AID 743177; actives 4% (n = 550); mouse ESC E14, Fgf4 mRNA qPCR fold change; hits give low values; Fgf4 expression fold change at 33 µM; shares compounds with esBAF inh;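 active = Fgf4 expression under 0.8 fold of control in both repeat measurements at one or both tested doses; inconclusive = under 0.8 fold in just a single repeat measurement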;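 note: Fgf4 transcript normalised to actin in duplex TaqMan qPCR; cells exposed to compound for 24 h before lysis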
Bmi1 derepress – esBAF inhibition confirmed by Bmi1 de-repression | shares compounds with esBAF inh | mouse ESE14 ES cells, Bmi1 mRNA qPCR fold; hits give high values | fold change at 33 µM | 550 tested, under 10 active | AID 743180;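 active = Bmi1 expression fold change above 6 at either tested concentration, seen in replicate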;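 note: higher fold means more Bmi1 de-repression and stronger esBAF inhibition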
A549 cytotox – A549 cell cytotoxicity; cell viability change % (negative = cytotoxic), % at 25 µM, hits read low; shares compounds with esBAF inh; AID 743188; 550 tested, under 10 active; plate reader; call rule not given here
HepG2 tox SP – kills or reduces viability of HepG2 cells | shares compounds with esBAF inh | HepG2 cytotoxicity, plate reader; hits give low values | activity change, negative = inhibition, % at 25 µM | actives 4% (n = 550) | AID 743189; in the data active = activity change below about -50%
HEK293 cytotox SP – cytotoxicity in HEK293 cells | plate reader | actives 3% (n = 550) | AID 743190 | activity change, negative = inhibition, % at 25 µM, hits read low | shares compounds with esBAF inh; in the data active = activity change below about -38%, passing the limit was not always enough
Numbers stand for hits; n = inactive; u = inconclusive; x = no result shown. The list is not random: actives were taken first. Their share in the collection is about 3%.

SMILES | N-glyco inh | esBAF inh | PfHsp90 yeast 2 | Vif inh | Wnt bcat act | MITF act | Ring1 derepress | esBAF Fgf4 qPCR | Bmi1 derepress | A549 cytotox | HepG2 tox SP | HEK293 cytotox SP
CC(C)(O)c1cc2ccc(C#Cc3ccsc3)cc2c(=O)o1 | n | 71 | n | n | n | n | n | n | n | n | n | n
Cn1c(/C=C/c2ccc(Br)cc2)nc2ccccc2c1=O | n | 74 | n | n | n | n | n | u | n | n | n | n
CN1C(=O)c2cc(NS(=O)(=O)c3ccc(F)cc3)ccc2OC[C@@H]2O[C@@H](CC(=O)NCC(F)(F)F)CC[C@H]21 | x | n | x | x | x | x | x | x | x | x | x | x
CC(=Nc1ccccc1O)c1sc2ccccc2c1O | n | 83 | n | n | 86 | n | n | n | n | n | n | n
Cc1ccccc1/C=N/Nc1nc2ccccc2[nH]1 | n | x | n | n | n | n | x | x | x | x | x | x
Cc1ccc(OCc2cc(C(=O)NC(C)Cc3cccnc3)no2)cc1C (stereo unspecified) | n | 72 | n | n | n | n | n | n | n | n | n | n
CCOC(=O)Nc1cccc2ccccc12 | n | n | n | n | n | n | x | x | x | x | x | x
Cc1ccnc(Nc2nc(-c3ccc(O)c(O)c3)cs2)c1 | n | n | n | n | n | x | x | x | x | x | x | x
COc1ccc(CC(NC(C)=O)C(=O)NC2CCN(C(=O)c3cc(OC)c(OC)c(OC)c3)CC2)cc1 (stereo unspecified) | n | x | n | n | n | n | x | x | x | x | x | x
C[C@H](CO)N1C[C@H](C)[C@@H](CN(C)C(=O)CCC(F)(F)F)OCc2cn(nn2)CCCC1=O | x | n | x | x | n | x | x | x | x | x | x | x
Cc1cc(F)ccc1-c1cc(C(=O)Nc2ccc(F)cc2)[nH]n1 | n | 70.7 | x | n | n | x | n | n | n | n | n | n
CC(=O)N(C)c1nc(-c2ccc(Cl)cc2)cs1 | n | 73.9 | n | n | x | n | n | n | n | n | n | n
COc1cc(C(=O)Nc2ccc(O)cc2C(=O)O)ccc1OC(C)=O | n | x | n | n | x | n | x | x | x | x | x | x
Cc1cccc(NC(=O)c2cnc3sccn3c2=O)c1 | n | n | n | x | n | x | x | x | x | x | x | x
Cc1cccc(-c2noc(Cc3ccc(Cl)cc3)n2)c1 | n | 87 | n | n | n | n | n | u | n | n | n | n
O=C(C=Cc1ccc2c(c1)OCO2)c1ccccc1 | n | 49.9 | x | n | n | n | x | x | x | x | x | x
COc1ccc(CNC(=O)c2ccc(-c3ccccc3)cc2)cc1 | n | 61.5 | n | n | x | n | n | n | n | n | n | n
C#CCSc1nnc(-c2ccc(OC)cc2)o1 | n | 42.8 | n | x | 38.4 | n | x | x | x | x | x | x
COc1ccc(C(=O)NCCS(=O)(=O)NCCc2ccccc2)cc1 | n | 55.8 | n | n | n | n | n | n | n | n | n | n
COc1ccc(NC(=O)Nc2cc(C)ccc2F)cc1 | n | 123 | n | n | n | 101 | n | n | n | n | n | n
NS(=O)(=O)c1ccc(CCNC2CC(=O)N(CCc3ccccc3)C2=O)cc1 (stereo unspecified) | n | n | n | n | n | n | x | x | x | x | x | x
Cc1ccc(/C=N/Nc2nc(C(C)(C)C)cs2)o1 | n | u | n | n | n | 84.7 | x | x | x | x | x | x
Cc1[nH][nH]c(=O)c1C(c1ccc(-c2ccc(F)cc2)o1)c1c(C)[nH][nH]c1=O | n | x | n | n | n | n | x | x | x | x | x | x
CCOc1ccc(CNc2ccc3c(c2)ncn3C(C)(C)C)cc1 | n | u | n | n | n | n | x | x | x | x | x | x
CC(C)c1ccc(CNc2ncc(Br)cn2)cc1 | n | 72.9 | n | n | n | 95.6 | n | n | n | n | -63.0 | n
SMILES | N-glyco inh | esBAF inh | PfHsp90 yeast 2 | Vif inh | Wnt bcat act | MITF act | Ring1 derepress | esBAF Fgf4 qPCR | Bmi1 derepress | A549 cytotox | HepG2 tox SP | HEK293 cytotox SP
Cc1ccc(N=Nc2cc(C)ccc2O)c(C)c1 | n | 86.6 | n | n | n | n | n | u | n | n | -50.3 | n
O=C(Nc1ccc2oc(-c3ccccc3)nc2c1)c1cccs1 | n | 78 | n | x | x | n | n | u | n | n | n | n
CC(CCl)n1c(=O)c2ccccc2n1S(C)(=O)=O (stereo unspecified) | x | x | x | x | n | x | x | x | x | x | x | x
COc1ccc(-c2ccc3oc(-c4ccsc4)cc(=O)c3c2)cn1 | n | 68 | n | n | 48 | 138 | n | n | n | n | n | n
Cc1cccc(C)c1NC(=O)NN(C(=O)c1ccccc1)C(C)(C)C | n | x | n | n | n | n | x | x | x | x | x | x
COc1ccc(N2C(=O)c3ccccc3NC23CCCCC3)cc1 | n | n | n | n | n | 99.1 | x | x | x | x | x | x
O=C(COC(=O)C1COc2ccccc2O1)Nc1ccc(Cl)cc1 (stereo unspecified) | n | n | n | n | n | n | x | x | x | x | x | x
COc1ccccc1CCC(=O)N(C)CC(=O)Nc1ccc(F)cc1 | n | n | n | n | n | n | x | x | x | x | x | x
CC(O)(c1ccccc1)c1nc(-c2cccc(C(=O)O)c2)cs1 (stereo unspecified) | n | 69.0 | x | n | n | x | n | n | n | n | n | n
COc1ccc2oc3cc(Cl)ccc3c(=O)c2c1 | n | 80 | x | x | n | x | n | u | n | n | n | n
COc1cccc(-c2ccc(C3=CC(=O)CC(C)(C)C3=O)cc2)c1OC | n | n | x | x | n | x | x | x | x | x | x | x
COc1ccc(Nc2cc(C)c3c(O)cccc3n2)cc1 | n | 57 | n | n | n | 130 | n | n | n | n | n | n
Cc1ccc(OCc2cc(C(=O)N(C)CCc3ccccn3)no2)cc1C | n | 87 | n | n | n | n | n | n | n | n | n | n
CCC(=O)N1C[C@@H](C)[C@H](OC)CN(C)C(=O)c2cc(NC(=O)Nc3ccccc3)ccc2OC[C@@H]1C | x | n | x | x | x | x | x | x | x | x | x | x
COc1ccc(-c2csc(Nc3cc(C)ccn3)n2)cc1C | n | 46.4 | n | n | n | n | n | u | n | n | n | n
Cn1nc(C(=O)NCC2CCCO2)c2ccccc2c1=O (stereo unspecified) | n | n | n | n | n | n | x | x | x | x | x | x
CC(C)(C)OC(=O)N1CCc2onc(-c3ccc([N+](=O)[O-])cc3)c2C1=O | n | n | x | x | n | x | x | x | x | x | x | x
Brc1ccccc1-n1nnc(-c2cccnc2)n1 | n | u | n | n | n | u | x | x | x | x | x | x
CCOC(CCNC(=O)c1cn(C)c(=O)c2c1c1ccccc1n2C)OCC | n | n | n | n | n | n | x | x | x | x | x | x
CCOc1ccccc1-c1nc(-c2ccncc2)no1 | n | n | n | n | x | n | x | x | x | x | x | x
